# A selection: hits, their analogues and other compounds. The true share with any hit is near 13%.
# miR-21 act: qHTS Assay for Modulators of miRNAs and/orActivators of miR-21. HeLa miR-21 FLuc reporter, luciferase, 48 h. Potency, µM (top dose mostly 38.3 µM), without a hit: top-dose activity change, positive = activation, hits mostly activators. 340,000 tested, under 10 active. AID 2288, 2010;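 note: % of control where 0% means no effect; miR-21 action dims this reporter so a rising signal means less miR-21 action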
#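 Compounds were titrated across several concentrations (up to approximately 40 uM) and incubated 48 hours with HeLa miR-21-FLuc reporter cells (miR-21 target sequence downstream of FLuc, endogenous miR-21). Readout was firefly luciferase luminescence after lytic detection reagent.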
# LMNA splice mod: qHTS Assay for Modulators of Lamin A Splicing; HeLa LMNA splicing GFP/RFP minigene ratio, 48 h; Potency, µM (series often up to 46.1 µM), for inactives: at the highest dose ratio change, negative = inhibition, hits mostly inhibitors; 0.01% of 200,000 active; AID 1487, 2009; active = well fitted inhibition curve with a large enough effect in the signal ratio, with a control signal flat, not every such curve was filed as active; inconclusive = small, poorly fitted or top-dose-only effect, or effect the other way, or a change in a side signal; the % refers to the signal ratio; note: potency is the fitted concentration of half-maximal effect; % is set by controls: 0 for no effect and ±100 for the full control effect
#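 Read-out is the ratio of GFP to DsRed2 object intensity, acquired by 488 nm laser-scanning cytometry on HeLa lamin A-EGFP minigene reporter cells. Compound incubation 48 hrs at 37 °C in Opti-MEM with 2% FBS; DMSO 0.5% final.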
# G9a block: qHTS Assay for Inhibitors of Histone Lysine Methyltransferase G9a; Histone-lysine N-methyltransferase EHMT2 (Homo sapiens), Q96KQ7; G9a H3K9 monomethylation, AlphaScreen, 2 h; Potency, µM (top dose mostly 102 µM), inactives show at the highest dose activity, negative = inhibition, most hits filed as inhibitors; 8.8% of 350,000 active; AID 504332, 2011; note: potency is the fitted concentration of half-maximal effect; % is set by controls: 0 for no effect and ±100 for the full control effect; nearly all actives have a fitted effect of over 75% in size
# Target sequence (Q96KQ7 913-1193 limits assumed): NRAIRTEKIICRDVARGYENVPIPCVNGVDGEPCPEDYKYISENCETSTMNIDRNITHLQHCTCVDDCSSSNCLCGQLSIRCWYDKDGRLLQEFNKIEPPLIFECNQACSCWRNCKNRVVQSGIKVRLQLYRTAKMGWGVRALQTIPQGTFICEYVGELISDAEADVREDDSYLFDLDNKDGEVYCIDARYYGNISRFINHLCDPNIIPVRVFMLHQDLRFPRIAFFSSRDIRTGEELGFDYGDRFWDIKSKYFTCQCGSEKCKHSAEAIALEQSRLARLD
#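 AlphaScreen detection with an anti-monomethyl H3K9 antibody quantified product after a 2 h room-temperature reaction containing 500 nM biotinylated H3K9 peptide, 20 µM SAM and 20 nM enzyme, which had been preincubated 15 min with compound.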
# KDM4E inh: qHTS Assay for Inhibitors of Human Jumonji Domain Containing 2E (JMJD2E). Lysine-specific demethylase 4E (Homo sapiens), B2RXH2. JMJD2E catalytic domain, FDH-coupled NADH fluorescence (FDH is formaldehyde dehydrogenase). Potency, µM (doses to about 57.1 µM), for inactives: at the top dose activity change, negative = inhibition, actives largely listed as inhibitors. 1.6% of 230,000 active. AID 2147, 2009; active = well fitted inhibition curve with a large enough effect, not every such curve was filed as active; inconclusive = small, poorly fitted or top-dose-only effect, or another doubt; inactive = no such curve, though single readings can be large or run the other way;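 note: potency is the fitted concentration of half-maximal effect; 0% = wells with enzyme and -100% = buffer wells without enzyme; nearly all actives have a fitted effect of over 50% in size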
# ALDH1A1 block: qHTS Assay for Inhibitors of Aldehyde Dehydrogenase 1 (ALDH1A1); Purified ALDH1A1, NADH fluorescence, propionaldehyde substrate; Aldehyde dehydrogenase 1A1 (Homo sapiens), P00352; Potency, µM (doses to about 75.3 µM), for inactives: top-dose activity, negative = inhibition, usual class: inhibitors; 7.3% of 220,000 active; AID 1030, 2008; active = well fitted inhibition curve with a large enough effect, not every such curve was filed as active; inconclusive = small, poorly fitted or top-dose-only effect, or another doubt; inactive = no such curve, though single readings can be large or run the other way;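 note: potency is the fitted concentration of half-maximal effect; plate controls were no enzyme wells and a reference inhibitor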
# Target sequence (P00352 whole entry, looked up): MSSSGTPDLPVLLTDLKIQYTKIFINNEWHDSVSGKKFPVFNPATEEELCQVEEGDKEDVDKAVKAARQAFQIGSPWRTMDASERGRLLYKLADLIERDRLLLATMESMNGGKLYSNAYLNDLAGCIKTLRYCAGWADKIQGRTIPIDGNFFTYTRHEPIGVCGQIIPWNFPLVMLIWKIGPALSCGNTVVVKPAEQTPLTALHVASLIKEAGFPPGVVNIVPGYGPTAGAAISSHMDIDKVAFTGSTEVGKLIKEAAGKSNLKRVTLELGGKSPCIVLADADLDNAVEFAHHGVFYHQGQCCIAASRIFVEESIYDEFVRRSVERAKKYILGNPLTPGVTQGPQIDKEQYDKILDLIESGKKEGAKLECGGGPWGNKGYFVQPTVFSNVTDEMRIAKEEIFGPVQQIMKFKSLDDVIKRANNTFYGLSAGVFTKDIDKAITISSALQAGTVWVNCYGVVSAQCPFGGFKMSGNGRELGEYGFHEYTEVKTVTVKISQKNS
# Sfp PPTase inh: qHTS Assay for Inhibitors of Bacillus subtilis Sfp phosphopantetheinyl transferase (PPTase); 4'-phosphopantetheinyl transferase ffp (Bacillus subtilis), Q9F4F7; Biochemical Sfp PPTase activity, qHTS; Potency, µM, without a hit: largest response in the series, negative = inhibition, usual class: inhibitors; 3.5% of 310,000 active; AID 1490, 2009;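 note: the enzyme is Sfp with the accession as filed and its product quenches rhodamine fluorescence; potency is the fitted concentration of half-maximal effect; 0% = enzyme reaction without inhibitor and -100% = no enzyme wells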
#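 Reaction rates are the 30-min fluorescence difference (ex 525, em 598 nm) in wells containing 15 nM Sfp, 5 uM rhodamine-CoA and 12.5 uM BHQ-2-YbbR at pH 7.6 with 10 mM MgCl2.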
# * hit, by the source's call; i = inactive; ? = inconclusive; · = no result given; [ ] = remark or other dose. Unless noted, calls come from the whole dose curve; as a rule, active = well fitted curve in the direction sought with a large enough effect; inconclusive = small, poorly fitted or top-dose-only effect, or another doubt; inactive = no such curve, though single readings can be large; an effect the other way counts as inactive or inconclusive.
SMILES,miR-21 act,LMNA splice mod,G9a block,KDM4E inh,ALDH1A1 block,Sfp PPTase inh
CCC(Sc1nnc2c3ccccc3n(CC)c2n1)C(=O)Nc1ccc(NC(C)=O)cc1 (configuration not stated),-21%,·,-46%[59 µM],·,·,·
CCOC(=O)N1CCc2c(sc(N)c2C#N)C1,-1%,·,20µM*,?,·,56µM*
c1cncc(-c2nc(NCc3ccco3)c3ccccc3n2)c1,12%,-6%,?,-2%,?,79µM*
Cc1nn(CCC(=O)N2CCN(S(=O)(=O)c3ccccc3)CC2)c(C)c1C,3%,·,16%,·,·,14%
COc1cc(-c2nc3nc[nH]n3c2Nc2ccc(C(C)C)cc2)ccc1O,-43%,·,8.9µM*,·,·,·
O=C(CN1CCN(CC(=O)Nc2ccccc2C(F)(F)F)CC1)Nc1ccccc1F,0%,-15%,32µM*,4%,25µM*,5%
CC(C)N1CCc2c(sc(NC(=O)c3cc4cc([N+](=O)[O-])ccc4s3)c2C(N)=O)C1,-4%,·,40µM*,-3%,?,?
O=C(CSc1nc2ccccc2s1)Nc1ccc2c(c1)oc1ccccc12,-27%,-12%,-4%[59 µM],-8%,25µM*,-1%
CC(C)Cc1ccc(C(=O)NCCOc2ccccc2)o1,-27%,·,27%[59 µM],·,·,3%
C=CCOC(=O)C1=C(C)NC(SC)=C(C#N)C1c1ccc(OCC)cc1 (configuration not stated),-1%,?,-21%,?,20µM*,21%
O=C(CSc1nc2ccc(NC(=O)c3ccccc3C(=O)O)cc2s1)Nc1c(Cl)cccc1Cl,-15%,·,71µM*,·,·,-4%
Cc1cc(-c2ccc(Cl)cc2)c(C#N)c(N)n1,-7%,-2%,27%[59 µM],?,?,11%
Cc1ccccc1S(=O)(=O)Oc1cccc2c(O)cccc12,-18%,·,·,·,·,-18%
CC1=C(C(=O)Nc2ccccc2C)C(c2cccnc2)n2nc(CCCO)nc2N1 (configuration not stated),1%,-2%,-1%[59 µM],6%,4%,9%
CC(C)C[C@@H](CO)N1CCN(Cc2ccc([N+](=O)[O-])cc2)CCC1=O,1%,·,·,·,·,?
COc1cccc(NC(=O)c2cc(-c3ccc(C)o3)nc3ccccc23)c1,1%,·,8.9µM*,·,·,50µM*
Cc1ccc(C(=O)OCN2C(=O)c3ccccc3C2=O)c(O)c1,0%,·,-27%,·,·,18%
Cc1cc(C)c2nc(SCC(=O)N3CC(=O)Nc4ccccc43)c(C#N)cc2c1,22%,?,10µM*,-6%,?,-13%
O[C@@H](c1cc(-c2ccc(Cl)cc2)nc2ccccc12)C1CCCCN1 (some centres not stated),·,·,·,·,3%[13.5 µM],·
Cc1cc([N+](=O)[O-])cc2c1NC(=O)C2(O)N1CCCC(C)C1 (configuration not stated),-2%,·,-26%,·,·,8%
COCCN(CCOC)Cc1cc(=O)oc2cc3c(cc12)CCC3,-24%,10%,50µM*,?,?,-4%
COc1ccc(NC(=O)CSc2ncc(-c3ccc(F)cc3)n2Cc2ccco2)cc1,21%,?,28µM*,-1%,-8%,1%
O=C(c1ccco1)N1CCN(Cc2cc(=O)c(OCc3ccccc3F)co2)CC1,·,·,-1%,·,·,·
C[C@H]1CC[C@H]2C(=O)N3[C@H](c4ccc(Br)cc4)[C@@H](C)CC[C@H]3C(=O)N2[C@@H]1c1ccc(Br)cc1,·,·,·,·,11%[13.5 µM],18%
COc1cccc2cc(C(=O)CS(=O)(=O)c3ccc(C(C)(C)C)cc3)c(=O)oc12,-2%,·,?,·,·,0%
SMILES,miR-21 act,LMNA splice mod,G9a block,KDM4E inh,ALDH1A1 block,Sfp PPTase inh
CNc1cc(-c2ccccc2C)ncn1,·,3%,-3%[0.501 µM],·,4%,79µM*
O=C(NN=C1c2ccccc2-c2ccccc21)c1ccccc1,-7%,11%,10µM*,-26%,?,?
Cc1c(NC(=O)c2cc(-c3cccs3)on2)c(=O)n(-c2ccccc2)n1C,-8%,?,-35%,-1%,32µM*,14%
Cc1cc(OC(=O)c2ccc(S(=O)(=O)N(C)C)cc2)c([N+](=O)[O-])c(=O)[nH]1,4%,·,?,-2%,8%,21%
CCOc1ccc(NC(c2ccccn2)c2oc(CO)cc(=O)c2O)cc1 (configuration not stated),-49%,·,1.4µM*,22µM*,?,3.2µM*
CCOC(=O)c1ccc(NC(=O)CCc2nc(-c3ccc(C)cc3)no2)cc1,12%,?,-47%[12.7 µM],-2%,-9%,?
CC(C)(N)C(=O)N[C@@H](Cc1cnc[nH]1)C(=O)N[C@H](Cc1ccc2ccccc2c1)C(=O)N[C@H](Cc1ccccc1)C(=O)N[C@@H](CCCCN)C(N)=O,·,·,·,·,·,1%
C=CCOC(=O)C1=C(C)OC(N)=C(C#N)C1c1ccccc1F (configuration not stated),0%,-7%,-1%,3%,-6%,9%
CC(C)(CO)CNC(=O)CCc1nnc(-c2ccc(-c3ccccc3)cc2)o1,16%,·,·,·,·,19%
CCN(CC)CCNC(=O)c1c(C)oc2ncnc(N3CCOCC3)c12,0%,-3%[46 µM],-1%[59 µM],·,·,·
O=C(CCN=C1NS(=O)(=O)c2ccccc21)OCC(=O)c1ccccc1Cl,·,·,56µM*,·,·,·
S=C(Cc1cccnc1)N1CCOCC1,-5%,1%,2.2µM*,-16%,13µM*,-69%
CCCCCCCCCCCCCCCC(=O)O[C@H](CC(=O)O)C[N+](C)(C)C,·,·,·,?,-4%,?
CCc1ccc(S(=O)(=O)c2nnn3c2nc(Nc2ccc(F)cc2)c2cc(Cl)ccc23)cc1,-4%,·,8%[59 µM],·,·,·
Cc1nc2cc(C(=O)OCC(=O)Nc3cccc(Cl)c3)ccc2n1-c1ccccc1,-4%,0%,50µM*,?,?,11%
N#CCCSc1nc(N2CCOCC2)c2c(c1C#N)CCCC2,-13%,16%,10%,-9%,13µM*,3%
CCOC(=O)c1cnc2nc[nH]n2c1=O,2%,?,56µM*,6%,4%,-16%
O=C(NCCS(=O)(=O)NCc1cccnc1)c1ccccc1,·,·,-30%,·,·,·
c1cc2c3c(cccc3c1)NC1(CCCCCC1)N2,-3%,12%,4.5µM*,3.5µM*,3.2µM*,9%

# Assay outcomes (PubChem)
